Drawing on PubChem BioAssay AID720690 (Broad Institute, 2013), this text covers outcome for three compounds.

Structures are written as SMILES. Measured potencies and affinities stand elsewhere. Active and inactive are the calls of the source.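 The calls were made as follows: active = every repeat run showing a signal drop whose fitted half-maximal concentration is at most twice the top tested concentration; inconclusive = repeat runs disagree, or flat partial drop, or poor fit; inactive = the rest.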

A short description of the assay: general mammalian cell viability loss – activator set, cherry-pick, cytotoxicity control for miR-122 modulator project, dose response (AID 720690). As to conditions: HEK293T viability, CellTiter-Glo luminescence, 48 h; series mostly up to 26 µM.
In the case of `C/C=C/c1ccc([C@H]2[C@@H](CO)N[C@@H]2CN(C(=O)c2ccccc2F)C(C)C)cc1`, the outcome was inactive.
Regarding `CO[C@@H]1CN(C)C(=O)c2ccc(NS(=O)(=O)c3cccc(F)c3)cc2OC[C@@H](C)NC[C@H]1C`, the call was inactive.
As for `COc1ccccc1CNc1nc(NCC2CC2)nc2ccsc12`, the call was inactive.
